# Compounds with a hit are over-represented: about 4% of the library has one in this group of screens.
# TRHR enhancer = TRH receptor (human) allosteric enhancement | P34981 | TRHR cells, fluo-8 calcium fluorescence, EC20 TRH enhancement | enhancement, % at 2 µM | actives 0.66% (n = 360,000) | AID 493056; in the data active = enhancement above about 30%
#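 Enhancer read-out: after compound pinning and an initial kinetic agonist-mode read, an EC20 of TRH (10 nM final) was injected and fluo-8 calcium signal (Ex 480/Em 530) followed at 1 s/cycle for 100 cycles in TRHR-expressing cells.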
# GRP78 ERSR act = induces the endoplasmic reticulum stress response in human glioma cells. Potency, µM, hits mostly activators. actives 0.02% (n = 420,000). U87-MG GRP78 promoter luciferase reporter, 16 h; active = well fitted activation curve with a large enough effect; inconclusive = small, poorly fitted or top-dose-only effect; inactive = no such curve, though single readings can be large or run the other way; note: series mostly up to about 76 µM; nearly all actives have a fitted effect of over 35% in size
#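 ERSR induction read as luciferase luminescence (Bright-Glo, 10 min at room temperature) in stably transfected human U87-MG glioma cells exposed to compounds for 16 h, using GRP78 as sensor.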
# D1 ag = activates the human D1 dopamine receptor; P21728; HEK293 T-REx D1 cells, calcium flux, agonist mode; activation, % at 2 µM; actives 1% (n = 360,000); AID 504660
# Target sequence (P21728 whole entry, looked up): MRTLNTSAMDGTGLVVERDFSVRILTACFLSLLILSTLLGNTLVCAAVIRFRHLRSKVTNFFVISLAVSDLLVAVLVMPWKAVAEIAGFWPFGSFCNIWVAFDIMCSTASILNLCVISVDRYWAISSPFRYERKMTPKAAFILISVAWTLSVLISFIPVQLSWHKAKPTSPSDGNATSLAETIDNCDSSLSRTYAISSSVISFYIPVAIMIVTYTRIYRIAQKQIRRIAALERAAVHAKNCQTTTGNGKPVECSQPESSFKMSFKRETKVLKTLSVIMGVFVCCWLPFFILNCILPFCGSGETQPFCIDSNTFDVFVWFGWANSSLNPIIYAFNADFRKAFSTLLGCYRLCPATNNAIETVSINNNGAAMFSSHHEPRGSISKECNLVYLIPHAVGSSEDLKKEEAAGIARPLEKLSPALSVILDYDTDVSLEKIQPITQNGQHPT
#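 Tetracycline-induced HEK293 TREx D1 cells, force-coupled to calcium signalling, were dye-loaded with a no-wash calcium kit. Compound was pin-added after a 10 s baseline. Fluorescence was read kinetically at 1 cycle/s for 180 s, with calcium rises flagged as agonism.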
# TRHR ag = TRH receptor (human) agonism; actives 0.18% (n = 360,000); activation, % at 2 µM; TRHR cells, calcium flux fluo-8, FDSS agonist mode
#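 Agonist-mode FDSS calcium read (Ex 480/Em 530, 1 s cycles) in 1536-well TRHR cells with fluo-8 dye, after 10-cycle baseline and 23 nL compound addition; TRH at EC20 (10 nM final) added afterwards for the enhancer phase.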
# D1 antagonist = human D1 dopamine receptor antagonism. P21728. HEK293 TREx D1 cells, calcium flux, dopamine EC80; hits give low values. activity change, negative = inhibition, % at 10 µM. actives 3.2% (n = 360,000). AID 504652; in the data active = activity change below about -30%
#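 Compound effects on dopamine-evoked calcium signalling were measured in tetracycline-induced HEK293 Trex D1 cells. Dopamine at EC80 followed a 180 s compound pre-read, and fluorescence was tracked kinetically for 180 s more.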
# D1 PAM = human D1 dopamine receptor positive modulation; P21728; HEK293 TREx D1 cells, calcium flux, dopamine EC20 potentiation; potentiation, % at 10 µM; actives 0.036% (n = 360,000); in the data active = potentiation above about 30%
# Numbers stand for hits; - = inactive; ? = inconclusive; . = not tested or not shown; ! = repeats disagree. Cut-off read from the data, not from the text of the source, unless noted: active = activation above about 30%; inactive = the rest.
SMILES,TRHR enhancer,GRP78 ERSR act,D1 ag,TRHR ag,D1 antagonist,D1 PAM
COc1ccc(C(=O)OCC(O)COC(=O)c2ccc(OC)cc2)cc1,.,-,.,.,.,.
CC(C)(C)C(=O)NC(n1cnc2c(N3CCOCC3)ncnc21)C(Cl)(Cl)Cl (stereo not given),-,-,-,-,-34,-
CCC1C/C(=C/c2ccco2)C(=O)/C(=C/c2ccco2)C1 (stereo not given),-,.,36.9,-,-,-
COc1ccc(-c2[nH]n(-c3ccc([N+](=O)[O-])cc3)c(=O)c2C=NCc2ccncc2)cc1,-,-,-,-,-31.4,-
Cc1csc(NC(=O)CSc2nnc(-c3ccoc3C)o2)n1,-,-,-,-,-,-
CC/C(=N/N=C(\CC)c1ccccc1)c1ccccc1,-,-,-,-,-46.3,-
Cc1ccccc1NC(NC(=O)OCCn1c([N+](=O)[O-])cnc1C)C(Cl)(Cl)Cl (stereo not given),-,-,-,-,-33,-
O=C(COC(=O)c1cc[n+]([O-])cc1)NCc1ccccc1Cl,-,-,-,-,-,-
CCOc1ccc(CCNC(=O)c2cccc(NC3=NC4CS(=O)(=O)CC4S3)c2)cc1 (stereo not given),34,-,-,-,-,-
CCOC(=O)c1c(C)[nH]c(C(=O)OCc2ccc(F)cc2)c1C,-,-,-,-,-,-
NC(=O)C1CCN(C(=O)COc2ccc(S(=O)(=O)NC3CCCC3)cc2)CC1,-,-,-,-,-,-
COc1ccccc1C(=O)NC(=S)Nc1ccc(Cc2ccncc2)cc1,-,-,-,-,-,39.0
CSc1cccc(NC(=O)Nc2ccc(Cl)cc2)c1,-,-,-,-,-33,-
CCOc1ccccc1C(=O)Nc1c(C(=O)Nc2ccc(F)cc2)oc2ccccc12,43.2,-,-,-,-,-
CC(=O)c1ccc(N2CCN(C(=O)c3cc4cc5cc(C)ccc5nc4s3)CC2)cc1,49,-,-,-,-,-
O=C1CN2C(=N1)N(Cc1ccccc1)c1ccccc12,-,-,-,-,-87,-
COC(=O)c1ccc(CNC(=O)CCNC(=O)c2ccco2)cc1,-,-,-,-,-,-
CC(NC(=O)C1CCCN(C(=O)c2ccc(Cl)cc2)C1)c1cccc(C(F)(F)F)c1 (stereo not given),-,-,-,-,-36.7,.
COc1ccc(C(=O)C2CCCN(Cc3sc(N4CCCC4)nc3Cl)C2)c(OC)c1 (stereo not given),-,-,-,-,-41.0,-
CCOc1ccc2nc(NC(NC(=O)CC)(C(=O)OC)C(F)(F)F)sc2c1 (stereo not given),-,-,-,-,-,-
O=C1C(Cl)=C(NCc2ccco2)C(=O)c2ccccc21,.,-,.,.,.,.
Cc1oc2c(c1C(=O)c1ccccc1)C(=O)C(=O)c1ccccc1-2,-,-,-,-,-,-
Cc1ccc(NC(=O)CN2CCCN(Cc3cc(C)ccc3C)S2(=O)=O)c(Cl)c1,-,-,-,-,-,-
Cc1ccnc(NC(=O)CN2C(=O)NC(C)(c3ccc4ccccc4c3)C2=O)c1 (stereo not given),-,-,-,-,-,-
COc1ccc(OC)c(NC(=O)c2nnn(Cc3ccccc3C)c2N)c1,-,-,-,-,-52,-
SMILES,TRHR enhancer,GRP78 ERSR act,D1 ag,TRHR ag,D1 antagonist,D1 PAM
CN(C)c1ccc(S(=O)(=O)N2CCCCC2)cc1NC(=O)CN1C(=O)NC2(CCCC2)C1=O,-,-,-,-,-42,-
CCc1cc2c(=O)n(Cc3ccco3)c(SCC(=O)N(C)C3CCS(=O)(=O)C3)nc2s1 (stereo not given),-,-,-,-,-35.7,-
CCOc1ccc(CCNC(=O)c2sc3nc4n(c(=O)c3c2C)CCCC4)cc1OCC,-,-,-,-,-,-
Cc1cc(N2CCOCC2)nc2ccc(NC(=O)CCC(=O)N3CCN(c4ccc(F)cc4)CC3)cc12,-,-,-,-,-,-
COc1ccc(C2Nc3ccc4ccccc4c3-c3c2c(=O)oc2ccccc32)cc1 (stereo not given),-,.,-,-,-,-
COCCNCC(O)CON=C1c2ccccc2-c2ccccc21 (stereo not given),-,-,-,-,-,-
Cc1ccc(Cl)cc1NC(=O)c1nnn(Cc2ccccc2)c1N,31,-,-,-,-,-
NC(=S)NNC(=O)C12CC3CC(CC(C3)C1)C2,-,-,185.4,31.7,-,-
Cc1cc(Oc2ccc(=O)n(C)n2)nc(SCC(N)=O)n1,-,-,-,-,-,-
CN(CC(=O)Nc1ccccc1Cl)C(=O)COC(=O)c1ccc([N+](=O)[O-])s1,.,-,.,.,.,.
CC(CCc1ccc(O)cc1)N(C)CCc1ccccc1 (stereo not given),-,-,-,-,-52,-
O=C(c1ccc(Cl)cc1)N1CCCCC(Cl)C1=O (stereo not given),-,-,-,-,-,-
CCN(CC(=O)Nc1c(F)cccc1F)C(=O)CCc1nc2cc(S(=O)(=O)N3CCOCC3)ccc2n1C,-,-,-,-,-,-
O=C(N/N=C/c1cccc(F)c1)c1c(O)c2c([nH]c1=O)CCCC2,-,-,-,-,-50,-
CN(C)S(=O)(=O)c1ccc(NC(=O)CN2C(=O)NC3(CCCC3)C2=O)cc1,36,-,-,-,-,-
CC(CCc1ccc(O)cc1)NCc1ccc(Br)cc1 (stereo not given),-,-,31,-,-,-
Clc1nc(Cl)nc(NCCC2=CCCCC2)n1,-,-,-,-,-,-
CCOC(=O)N1CCN(c2ccc(C(=O)c3ccccc3)cc2F)CC1,-,-,-,-,-41.7,-
O=C(CC(NC(=O)c1ccccc1Cl)c1ccccc1)Nc1ccc2c(c1)OCO2 (stereo not given),-,-,-,-,-,-
Cc1ccc(/C=C/C(=O)OCC(=O)Nc2ccccc2Sc2ccccc2)cc1,-,-,32,-,-,-
COC(=O)C/C=C1\c2ccccc2C(OC)C1C (stereo not given),.,-,.,.,.,.
COCCCn1c(=O)c2sccc2n2c(CCCC(=O)Nc3ccc(F)c(F)c3)nnc12,-,-,-,-,-,-
CCN(Cc1ccccc1)S(=O)(=O)c1c(C)[nH]c(C)c1C(=O)N1CCCC1,-,-,-,-,-,-
Cc1nnc(NC(=O)CSc2ncnc3c2cnn3-c2ccccc2C)s1,-,-,-,-,-,-
CCOc1ccc(/C=C2/SC(=O)NC2=S)cc1,-,-,-,-,-,-
COc1ccc(/C(C)=N/Nc2ccc(C(=O)O)cc2)cc1OC,-,-,-,-,-31.3,-
Fc1ccc(CNc2nc(-c3ccc(Cl)cc3)cc(C(F)(F)F)n2)cc1,-,-,-,-,-,-
COC(=O)c1c(NC(=O)c2ccccc2)sc2c1CC(C)(C)NC2(C)C,-,-,-,-,-31.1,-

# Screening results (PubChem)
